Compounds with a hit are over-represented: about 10% of the library has one in this group of screens.
GLA inh pH 4.5: blocks human alpha-galactosidase A at pH 4.5 | P06280 | activity change, negative = inhibition, % at 105 µM | purified enzyme, 4-MU-alpha-Gal fluorescence, pH 4.5 | 230,000 tested, under 10 active
ALOX12 inhib: inhibitors of human 12-lipoxygenase (ALOX12); P18054; purified 12-hLO, xylenol orange hydroperoxide absorbance; Potency, µM (titrated, usually from 57.1 µM), actives largely listed as inhibitors; hit rate 0.12% among 150,000; AID 1452; note: nearly all actives have a fitted effect of over 55% in size
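150 nM 12hLO, 25 mM Hepes pH 7.0 + 0.01% Triton X-100; cpd preinc 15 min RT; 40 uM arachidonic acid, 30 min RT; Fe-XO 30 min; A573/A405 ratio as read-out.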
HPGD block: HPGD (human) dehydrogenase inhibition. P15428. purified HPGD, NADH fluorescence kinetic, PGE2 substrate. Potency, µM, most hits filed as inhibitors. hit rate 4.3% among 150,000. AID 894; active = well fitted inhibition curve with a large enough effect, not every such curve was filed as active; inconclusive = small, poorly fitted or top-dose-only effect, or another doubt; inactive = no such curve, though single readings can be large or run the other way
Target sequence (P15428 whole entry, looked up): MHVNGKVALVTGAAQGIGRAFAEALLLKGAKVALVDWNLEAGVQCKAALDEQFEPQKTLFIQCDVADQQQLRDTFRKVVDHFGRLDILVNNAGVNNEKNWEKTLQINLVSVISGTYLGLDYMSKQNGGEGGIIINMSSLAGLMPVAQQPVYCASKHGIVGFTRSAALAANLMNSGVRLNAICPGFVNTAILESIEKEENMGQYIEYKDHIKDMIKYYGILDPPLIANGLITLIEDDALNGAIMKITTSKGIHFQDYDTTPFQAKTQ
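NADH formation kinetics: reaction with 30 uM PGE2 and 1 mM NAD+ (final), 20 nM enzyme, Tris-HCl pH 8 with Tween 20, after 15 min compound preincubation at room temperature. Fluorescence change, last versus first of five reads.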
GLA spleen mod: inhibitors or activators of human alpha-galactosidase in spleen homogenate; P06280; hit rate 0.008% among 240,000; human spleen homogenate, 4MU-alpha-Gal fluorescence, 40 min; Potency, µM (top dose mostly 80 µM), usual class: inhibitors
Target sequence (P06280 32-429 limits assumed): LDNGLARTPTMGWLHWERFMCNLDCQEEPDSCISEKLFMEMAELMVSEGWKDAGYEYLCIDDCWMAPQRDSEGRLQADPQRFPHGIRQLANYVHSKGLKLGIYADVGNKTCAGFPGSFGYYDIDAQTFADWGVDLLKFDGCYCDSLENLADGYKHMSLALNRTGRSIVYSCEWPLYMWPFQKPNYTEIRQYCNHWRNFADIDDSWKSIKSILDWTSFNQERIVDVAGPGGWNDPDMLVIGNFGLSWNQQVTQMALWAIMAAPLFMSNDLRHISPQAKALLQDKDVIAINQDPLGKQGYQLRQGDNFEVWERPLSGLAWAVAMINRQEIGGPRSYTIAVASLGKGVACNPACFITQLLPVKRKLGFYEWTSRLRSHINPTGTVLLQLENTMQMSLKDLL
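Inhibition or activation of alpha-galactosidase in human spleen homogenate is scored by 4-MU fluorescence after 40 min at 37C, pH 5.0, with 1 mM substrate. AC50s come from concentration-response fitted to the Hill equation.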
ALDH1A1 block: ALDH1A1 (human) enzyme inhibition; Purified ALDH1A1, NADH fluorescence, propionaldehyde substrate; hit rate 7.3% among 220,000; Potency, µM (highest dose often 75.3 µM), most hits filed as inhibitors; P00352; active = well fitted inhibition curve with a large enough effect, not every such curve was filed as active; inconclusive = small, poorly fitted or top-dose-only effect, or another doubt; inactive = no such curve, though single readings can be large or run the other way
PNC assembly inh: blocks assembly of the perinucleolar compartment | PC3M PTB-GFP, PNC prevalence imaging, 16 h; hits give low values | activity change (PNC), negative = inhibition, % at 10 µM | hit rate 3.1% among 140,000;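 active = readout at or below -70, meaning at least 70% loss of cells showing the perinucleolar compartment, a nuclear body marking cancer cells; inconclusive = readout between -30 and a set limit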
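Compounds are pinned in duplicate onto adhered PC3M cells stably expressing GFP-tagged PTB and incubated 16 h at 37 C. Cells are then fixed, nuclei stained with Hoechst, and PNC-positive cells counted.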
Each line names hits and unclear results; the compound was inactive in the other large screens; ! = not confirmed by another sample. Unless noted, calls come from the whole dose curve; as a rule, active = well fitted curve in the direction sought with a large enough effect; inconclusive = small, poorly fitted or top-dose-only effect, or another doubt; inactive = no such curve, though single readings can be large; an effect the other way counts as inactive or inconclusive.

O=C(Cc1ccccc1)Oc1cccc(N2C(=O)CCC2=O)c1	PNC assembly inh -100
Clc1ccc(C(c2ccc(Cl)cc2)C(Cl)Cl)cc1	none (no result: GLA inh pH 4.5, PNC assembly inh)
O=C1NC(=O)N(Cc2ccccc2Cl)C(=O)/C1=C/c1cccs1	ALDH1A1 block inconclusive (no result: ALOX12 inhib, HPGD block, PNC assembly inh)
COc1cccc2c1C(=O)c1c(O)c3c(c(O)c1C2=O)C[C@](O)(/C(C)=N\O)C[C@@H]3O[C@H]1C[C@H](N)[C@@H](O)[C@H](C)O1	none (no result: GLA inh pH 4.5, GLA spleen mod, PNC assembly inh)
CC/C(=N\N1CCN(C)CC1)c1c(O)[nH]c(=O)[nH]c1=O	none
Nc1cc(Cl)ccc1Cl	none (no result: GLA inh pH 4.5, PNC assembly inh)
COCCN1C(=O)NC(=O)/C(=C\c2ccc(Br)cc2)C1=O	ALDH1A1 block inconclusive (no result: ALOX12 inhib, HPGD block, PNC assembly inh)
CCN1C(=O)/C(=C\c2ccc([N+](=O)[O-])s2)C(=O)NC1=S	none (no result: ALOX12 inhib, HPGD block, PNC assembly inh)
O=Nc1ccc(Nc2ccccc2)cc1	ALDH1A1 block 0.063µM (no result: GLA inh pH 4.5, PNC assembly inh)
C/C(=N\N1CCN(C)CC1)c1c(O)[nH]c(=O)[nH]c1=O	PNC assembly inh -121
CN(C)c1ccc(/C=C2\C(=O)NC(=O)N(Cc3ccc(F)cc3)C2=O)cc1	none (no result: ALOX12 inhib, HPGD block, ALDH1A1 block, PNC assembly inh)
O=C1NC(=O)N(Cc2ccc(F)cc2)C(=O)/C1=C/c1cccs1	ALDH1A1 block 28µM (no result: ALOX12 inhib, HPGD block, PNC assembly inh)
Cc1ccc(/C=C2\C(=O)NC(=O)N(CCc3ccc(F)cc3)C2=O)s1	ALDH1A1 block 1.6µM (no result: ALOX12 inhib, HPGD block, PNC assembly inh)
c1ccc(Nc2ccc(Nc3ccccc3)cc2)cc1	ALOX12 inhib 13µM, ALDH1A1 block inconclusive (no result: GLA inh pH 4.5, PNC assembly inh)
O=C1/C(=C/c2cc3c(cc2Cl)OCO3)N2CCC1CC2	HPGD block 22µM, ALDH1A1 block 13µM
Cc1ccc(/C=C2/C(=O)NC(=O)N(CCc3ccc(F)cc3)C2=O)s1	HPGD block 7.1µM, ALDH1A1 block inconclusive, PNC assembly inh inconclusive
Cc1ccc(Cn2ccc(NC(=O)c3cc(-c4ccco4)on3)n2)cc1	ALDH1A1 block 18µM, PNC assembly inh inconclusive
CSc1ccc2c(c1)c(CCN)c(C)n2Cc1ccccc1Cl	none (no result: GLA inh pH 4.5, GLA spleen mod, PNC assembly inh)
Nc1cc(Cl)ccc1O	ALOX12 inhib 20µM, HPGD block 10µM, ALDH1A1 block 8.9µM (no result: GLA inh pH 4.5, PNC assembly inh)
COc1ccc2c(c1)c(CCN1CCOCC1)c(C)n2C(=O)c1cccc(Cl)c1Cl	HPGD block 28µM (no result: PNC assembly inh)
Cc1nnc(SCc2nc3ccccc3c(=O)n2-c2ccccc2Cl)n1N	ALDH1A1 block 25µM, PNC assembly inh inconclusive
CCOc1cc(/C=C2\C(=O)NC(=O)N(CCc3ccc(F)cc3)C2=O)ccc1O	none (no result: ALOX12 inhib, HPGD block, ALDH1A1 block, PNC assembly inh)
Cc1ccc2c(c1)C1CN(C)CCC1N2C(=O)c1ccc(Br)o1 (configuration not stated)	ALDH1A1 block 22µM
CCSCC[C@H](N)C(=O)O	none (no result: GLA inh pH 4.5, GLA spleen mod, PNC assembly inh)
COc1cccc([C@@]2(O)CCCCC2CN(C)C)c1 (some centres not stated)	none (no result: GLA inh pH 4.5, ALOX12 inhib, HPGD block, ALDH1A1 block, PNC assembly inh)
CC(=O)[O-].CC(=O)[O-].O.O.O.[Pb+2]	ALDH1A1 block 15µM (no result: GLA inh pH 4.5, PNC assembly inh)
CCOP(=O)(NC(C)C)Oc1ccc(SC)c(C)c1 (configuration not stated)	HPGD block 5.6µM, ALDH1A1 block inconclusive (no result: GLA inh pH 4.5, PNC assembly inh)
Cc1ccc(/C=C2/C(=O)NC(=O)N(CC3CCCO3)C2=O)s1 (configuration not stated)	HPGD block 14µM, ALDH1A1 block 10µM
COP(=S)(OC)SCn1nnc2ccccc2c1=O	HPGD block 28µM, ALDH1A1 block 13µM (no result: PNC assembly inh)
COc1ccc(-n2c(SCCN(C)C)nc3ccccc3c2=O)cc1	none (no result: ALOX12 inhib, HPGD block, ALDH1A1 block, PNC assembly inh)
CN(C)c1ccc(/C=C2/C(=O)NC(=O)N(CCc3ccc(F)cc3)C2=O)cc1	HPGD block 10µM, ALDH1A1 block 0.63µM
CC(C)c1ccc(N2C(=O)NC(=O)/C(=C/c3cnc(-c4ccccc4)nc3)C2=O)cc1	HPGD block 13µM, ALDH1A1 block 19µM
CSc1ncc(/C=C2/C(=O)NC(=O)N(c3ccc(C(C)C)cc3)C2=O)cn1	HPGD block inconclusive, ALDH1A1 block 14µM
O=C1/C(=C\c2cc3c(cc2Cl)OCO3)N2CCC1CC2	HPGD block 28µM
CCCCC1C(=O)NC(=S)NC1=O	HPGD block 13µM, ALDH1A1 block 32µM
C(=C\c1ccccc1)/CN1CCN(CCOC(c2ccccc2)c2ccccc2)CC1	none (no result: GLA inh pH 4.5, ALOX12 inhib, HPGD block, PNC assembly inh)
COP(=S)(OC)Oc1ccc(SC)c(C)c1	none (no result: PNC assembly inh)
O=NN(CCCl)C(=O)NCCCl	ALDH1A1 block 3.2µM! (no result: PNC assembly inh)
[Cl-].[Cl-].[Hg+2]	ALOX12 inhib 5µM, HPGD block 0.1µM, ALDH1A1 block 0.14µM (no result: GLA inh pH 4.5, PNC assembly inh)
Cc1ccc(/C=C2\C(=O)NC(=O)N(CCc3ccc(F)cc3)C2=O)o1	HPGD block 3.5µM, ALDH1A1 block 5µM, PNC assembly inh inconclusive
O=Cc1ccc2c(c1)OCO2	ALDH1A1 block inconclusive (no result: GLA inh pH 4.5, PNC assembly inh)
CCCCN1C(=O)NC(=O)/C(=C/c2cnc(SC)nc2)C1=O	HPGD block 20µM
O=C1NC(=O)N(Cc2ccccc2)C(=O)/C1=C/c1cnc(-c2ccccc2)nc1	none (no result: ALOX12 inhib, HPGD block, PNC assembly inh)
O=C1NC(=S)NC(=O)C1C1CCCCC1	none (no result: ALOX12 inhib, HPGD block, ALDH1A1 block, PNC assembly inh)
CCCCCOC(=O)c1ccccc1C(=O)OCCCCC	none (no result: GLA inh pH 4.5, PNC assembly inh)

Bioassay records as filed in PubChem BioAssay.
